# Measured values from PubChem BioAssay AID504333 (National Center for Advancing Translational Sciences (NCATS), 2011).
# The whole screen tested about 360,000 compounds, of which about 16,000 (4.4%) were called active. Roughly 9% stayed inconclusive and do not appear here. The entries come from a sample that favours actives as a whole. Unmarked numbers belong to inactive results. Calls come from the whole dose curve; as a rule, active = well fitted inhibition curve with a large enough effect; inconclusive = small, poorly fitted or top-dose-only effect; inactive = no such curve, though single readings can be large or run the other way.
# Target: Bromodomain adjacent to zinc finger domain protein 2B (Homo sapiens) (UniProt Q9UIF8)
# Experiment: qHTS Assay for Inhibitors of BAZ2B; note: nearly all actives have a fitted effect of over 60% in size
# Conditions: AlphaScreen BAZ2B-H3K14Ac peptide displacement; series mostly up to 114 µM; activity change, negative = inhibition: at the top concentration
# Excerpt: BAZ2B (bromodomain adjacent to zinc finger domain, 2B) belongs to a family of ubiquitously expressed bromodomain containing proteins, which biological function has not yet been elucidated. […] The interaction of BAZ2B with ISWI mediated by the BAZ1 motif has recently been described. […] The protocol is based on the AlphaScreen (PerkinElmer) displacement assay developed by NCGC [5], but uses the peptide ligand Biot-H3K14Ac, a high affinity binding partner for BAZ2B, in an AlphaScreen format. Although AlphaScreen has significant advantages with its utility in a variety of epigenetic target assays, the primary screening data provided in this deposition should be used with caution due to the prevalence of screening artifacts. The top compound concentration tested was 110uM in this assay, which increases number of actives and potential artifacts. An AlphaScreen counterscreen is highly recommended to be run against any putative actives to eliminate non-specific artifacts. Alternatively, one can use other AlphaScreen assays in PubChem to filter out promiscuous hits. Eberharter, A. et al. ACF1 improves the effectiveness of nucleosome mobilization by ISWI through PHD-histone contacts. The EMBO journal 23, 4029-4039. 2004. PMID: 15457208 [2] Jones, M.H. et al. A novel family of bromodomain genes. Genomics 63, 40-45. 2000. PMID: 10662543 [3] Yasgar, et al. Compound Management for Quantitative High-Throughput Screening. JALA. 2008 Apr;13(2):79-89. PMID: 18496600 [4] Inglese, et al. Quantitative high-throughput screening: a titration-based approach that efficiently identifies biological activities in large chemical libraries. Proc Natl Acad Sci. 1;103(31):11473-8. 2006. PMID: 16864780 [5] Quinn et al. A chemiluminescence-based method for identification of histone lysine methyltransferase inhibitors. Mol Biosyst 6(5): 782-8. 2010. PMID: 20567762 [6] Baell,Holloway. New substructure filters for removal of pan assay interference compounds (PAINS) from screening libraries and for their exclusion in bioassays. J Med Chem. 53(7):2719-40. 2010. PMID: 20131845 NIH Molecular Libraries Probe Production Network [MLPCN] NIH Chemical Genomics Center [NCGC] Structural Genomics Consortium (SGC) NIH Grant: 5U54 MH084681-02
# To each well of a 1,536w plate, 2ul of BAZ2B protein (final 50nM) and 1ul biotinylated histone peptide acetylated at Lys14 [b-H3(5-23)K14Ac] (final 50nM) were added in 1x PBS buffer, pH 7.4, containing 0.01% Tween-20, using a nanoliter dispenser. Formation of a protein-peptide complex proceeded at room temperature for 30 min. A Kalypsys pin-tool was employed to transfer 23 nL of library compound solution in DMSO to each well. Following a 30 min incubation of the protein-peptide complex with compounds at room temperature, a mixture of 40 ug/mL each streptavidin-coated donor and nickel chelate acceptor AlphaScreen beads (final 10 ug/mL) were added in a 1ul dispense for a final volume of 4ul. A brief centrifugation followed (1000rpm, 1 min) and were then incubated protected from the light for 20 min at room temperature. Plates were read on an EnVision multilabel plate reader using the 1,536 plate HTS AlphaScreen aperture (excitation time 80 ms, measurement time 240 ms).
# % is set by controls: 0 for no effect and ±100 for the full control effect; potency is the fitted concentration of half-maximal effect.
# Chain of Bromodomain adjacent to zinc finger domain protein 2B (Homo sapiens) (Q9UIF8 whole entry, looked up, the tested form may be a part): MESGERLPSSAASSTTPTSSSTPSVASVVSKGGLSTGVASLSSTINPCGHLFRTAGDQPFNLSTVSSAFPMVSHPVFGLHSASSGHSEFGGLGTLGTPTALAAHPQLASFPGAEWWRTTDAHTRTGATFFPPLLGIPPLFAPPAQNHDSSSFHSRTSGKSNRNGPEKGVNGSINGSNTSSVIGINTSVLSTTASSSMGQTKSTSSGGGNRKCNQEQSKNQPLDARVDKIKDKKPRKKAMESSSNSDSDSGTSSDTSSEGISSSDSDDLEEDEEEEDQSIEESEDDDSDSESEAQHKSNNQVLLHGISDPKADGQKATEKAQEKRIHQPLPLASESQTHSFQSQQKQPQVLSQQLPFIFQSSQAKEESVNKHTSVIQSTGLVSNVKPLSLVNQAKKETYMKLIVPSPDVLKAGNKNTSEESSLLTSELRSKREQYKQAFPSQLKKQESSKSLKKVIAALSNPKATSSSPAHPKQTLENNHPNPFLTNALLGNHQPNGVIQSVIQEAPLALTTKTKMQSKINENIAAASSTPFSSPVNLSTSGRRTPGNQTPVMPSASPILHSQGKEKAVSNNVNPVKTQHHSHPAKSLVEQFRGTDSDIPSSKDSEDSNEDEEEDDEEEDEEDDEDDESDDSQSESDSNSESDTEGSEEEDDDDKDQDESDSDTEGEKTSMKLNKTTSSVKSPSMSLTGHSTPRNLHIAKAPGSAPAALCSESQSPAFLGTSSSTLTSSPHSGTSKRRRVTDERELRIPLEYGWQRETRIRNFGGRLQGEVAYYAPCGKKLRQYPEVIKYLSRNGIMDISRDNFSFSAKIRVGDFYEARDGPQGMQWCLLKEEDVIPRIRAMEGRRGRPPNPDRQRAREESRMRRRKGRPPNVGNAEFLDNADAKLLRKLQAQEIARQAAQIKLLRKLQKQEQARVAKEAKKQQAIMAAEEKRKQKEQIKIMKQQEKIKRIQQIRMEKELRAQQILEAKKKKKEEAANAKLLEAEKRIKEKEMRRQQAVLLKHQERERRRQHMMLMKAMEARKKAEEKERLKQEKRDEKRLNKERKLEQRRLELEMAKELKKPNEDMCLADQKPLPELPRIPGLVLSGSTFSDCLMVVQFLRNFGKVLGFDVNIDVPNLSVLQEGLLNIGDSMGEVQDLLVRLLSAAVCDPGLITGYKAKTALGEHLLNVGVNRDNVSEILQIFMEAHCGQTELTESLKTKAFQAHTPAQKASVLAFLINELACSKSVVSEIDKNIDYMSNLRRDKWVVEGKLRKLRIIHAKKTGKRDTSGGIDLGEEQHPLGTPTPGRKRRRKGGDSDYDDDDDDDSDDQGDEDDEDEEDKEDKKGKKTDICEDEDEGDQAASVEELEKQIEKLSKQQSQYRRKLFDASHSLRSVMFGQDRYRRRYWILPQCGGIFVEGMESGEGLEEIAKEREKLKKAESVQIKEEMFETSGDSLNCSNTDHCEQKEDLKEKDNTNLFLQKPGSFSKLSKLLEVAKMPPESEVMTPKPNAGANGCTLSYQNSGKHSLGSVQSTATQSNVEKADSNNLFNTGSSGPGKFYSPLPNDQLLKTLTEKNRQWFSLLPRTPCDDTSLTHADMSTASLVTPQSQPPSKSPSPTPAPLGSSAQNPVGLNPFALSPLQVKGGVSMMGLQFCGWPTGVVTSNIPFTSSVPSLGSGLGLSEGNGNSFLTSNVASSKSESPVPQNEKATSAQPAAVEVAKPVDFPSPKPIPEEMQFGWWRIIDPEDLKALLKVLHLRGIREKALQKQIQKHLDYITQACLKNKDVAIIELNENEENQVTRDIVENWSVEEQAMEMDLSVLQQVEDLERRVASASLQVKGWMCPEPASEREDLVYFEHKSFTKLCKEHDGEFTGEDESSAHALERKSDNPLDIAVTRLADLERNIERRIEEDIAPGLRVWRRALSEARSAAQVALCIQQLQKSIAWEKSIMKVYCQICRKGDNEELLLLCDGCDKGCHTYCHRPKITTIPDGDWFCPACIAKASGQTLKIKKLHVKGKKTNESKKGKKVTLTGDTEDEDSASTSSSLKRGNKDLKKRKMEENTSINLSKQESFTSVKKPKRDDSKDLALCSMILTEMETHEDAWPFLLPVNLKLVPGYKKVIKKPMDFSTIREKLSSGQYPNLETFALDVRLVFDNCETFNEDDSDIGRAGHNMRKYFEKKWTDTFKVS
Structure (SMILES),"activity change, negative = inhibition",Potency
CN(C)CC1CCCCC1=O (stereo not given),-2.32%,–
CC1CCC(N(C)C2CCN(C)CC2)CC1 (stereo not given),-19.6%,–
COC(=O)C1=C(c2ccc(Cl)c(C(F)(F)F)c2)C[C@@H]2CC[C@H]1N2C(=O)NC1CC1,12.5%,–
O=C(N/N=C/c1c(O)n(Cc2ccccc2)c(=O)[nH]c1=O)c1ccccc1,–,50.1 µM (active)
Cc1ccc(CN2CCCC(C(=O)c3ccc4c(c3)OCO4)C2)cc1C (stereo not given),-14.9%,–
CNC(=O)O/N=C(\N)Cc1csc2ccc(Cl)cc12,-13.2%,–
O=C(Cc1ccc(Cl)cc1)NCCN1CCN(C(=O)Cc2ccc(Cl)cc2)CC1,0.0403%,–
O=C(CCC(=O)N1C[C@H]2C[C@@H](C1)c1cccc(=O)n1C2)NCc1ccccc1C(F)(F)F,9.68%,–
O=[N+]([O-])c1ccc(C2C3C(c4ccccc4)=NC4(CCCCC4)N32)cc1 (stereo not given),-6.5%,–
CC(C)c1c(CN(C)C(C)Cc2ccccc2)n(C)n(-c2ccccc2)c1=O (stereo not given),8.31%,–
CCN(CC)C(=O)c1ccc(NC(=O)c2sccc2-c2ccccc2)cc1,-3.49%,–
COCCNC(=O)CN1C2CCC1CC(O)(c1cccnc1)C2 (stereo not given),-1.47%,–
CN(C)C(=O)Oc1ccc2c(c1)O/C(=C\c1ccccc1)C2=O,-32.8%,–
O=C(C1CCN(CC2CCCCC2)CC1)N1CCCC1,–,70.8 µM (active)
COC(=O)C1=C(c2cccc(OCc3ccccc3)c2)C[C@@H]2CC[C@H]1N2C(=O)NCc1ccc(Br)cc1,2.73%,–
CCOP(=S)(OCC)C(O)CCCCCn1c(=O)c(F)cn(C2CCCO2)c1=O (stereo not given),2.17%,–
CC[N+](C)(CC)CCC[n+]1c(-c2ccccc2)c2cc(N)ccc2c2ccc(N)cc21,–,44.7 µM (active)
Cc1cc(N2C(=O)C3CCCN3C2c2ccc(Cl)c(Cl)c2)no1 (stereo not given),8.95%,–
C=CCN1C(=O)NC(=O)/C(=C/c2ccc(OCC(=O)Nc3ccc(C)cc3)cc2)C1=O,–,50.1 µM (active)
O=C(Cn1c(=O)n(CC2CS2)c2ccccc21)N1CCCCC1 (stereo not given),8.82%,–
Cc1cc(C=C2C(=O)NC(=O)NC2=O)c(C)n1-c1ccncc1,-23.5%,–
Cc1cccc(NC(=O)N2CC3CC(C2)c2cccc(=O)n2C3)c1 (stereo not given),-1.2%,–
CN1CCC(OC(=O)c2cccc(F)c2)CC1,-1.04%,–

Structure (SMILES),"activity change, negative = inhibition",Potency
CCOc1cccc(=NC2CCCCC2)c2c(C)[nH]c(C)c12,19.2%,–
CC(C)c1ccc(O)c(CN2CCN(c3ccccc3)CC2)c1,-3.99%,–
CN(C)c1ccc(/C=C2\CC3C4CC=C5CC(O)CCC5(C)C4CCC3(C)C2=O)cc1 (stereo not given),-29.5%,–
Cc1c(C(=O)O)cccc1-n1c(C)cc(/C=C2\C(=O)NC(=O)N(c3ccc4c(c3)OCO4)C2=O)c1C,–,56.2 µM (active)
O=C(COC(=O)c1ccccc1)Nc1ccccc1Sc1ccccc1,92.9%,–
COc1cccc(OC)c1C(=O)NC(=S)N1C[C@H]2C[C@H](C1)c1cccc(=O)n1C2,-5.95%,–
Cc1ccccc1NC(=O)COC(=O)c1cc(C)n(C2CC2)c1C,-3.66%,–
Cc1ccc(C(C)C)c(OCC(=O)N2CCN(CC(=O)N3CCOCC3)CC2)c1,7.63%,–
CN(C)S(=O)(=O)c1cc(C(=O)N2CCC(C(=O)O)(c3ccccc3)CC2)ccc1Cl,3.5%,–
OC(CNC1CCCCC1)c1ccccc1 (stereo not given),4.38%,–
CCc1ccc(OCC(=O)N2CCN(CC(=O)Nc3ccccc3Cl)CC2)cc1,10.2%,–
Cc1cc(=O)oc2c(C)c(OCC(=O)N3CCN(Cc4ccc5c(c4)OCO5)CC3)ccc12,-18.4% [at 57.1 µM],–
COc1cccc(N2C(=O)NC(=O)/C(=C\c3ccc([N+](=O)[O-])s3)C2=O)c1,–,31.6 µM (active)
O=C(OCC1O[C@@H](OC(=O)c2cc(O)c(O)c(O)c2)[C@@H](OC(=O)c2cc(O)c(O)c(O)c2)[C@@H](OC(=O)c2cc(O)c(O)c(O)c2)[C@@H]1OC(=O)c1cc(O)c(O)c(O)c1)c1cc(O)c(O)c(O)c1 (stereo not given in full),–,0.708 µM (active)
CC(C)c1ccc(OCC(=O)N2CCCN(C)CC2)cc1,2.95%,–
Cc1ccc(S(=O)(=O)N(C)c2ccc(C(=O)NCC3(N(C)C)CCCCC3)cc2)cc1,-7.55%,–
O=C(Nc1ccc(Cl)cc1C(=O)c1ccccc1)c1cc(Cl)cc(Cl)c1,-6.39%,–
O=C1NC(=O)N(Cc2ccco2)C(=O)/C1=C\c1cccn1CCOc1ccccc1,–,28.2 µM (active)
CCC1(C)CC(CCNCc2ccc(N(C)C)cc2)(c2ccc(F)cc2)CCO1 (stereo not given),–,35.5 µM (active)
COC(=O)C1=C(c2cccc(OCc3ccccc3)c2)C[C@@H]2CC[C@H]1N2C(=O)NNCc1ccccc1,-1.25%,–
CCCCn1c(O)c(C(CC)=NCc2ccco2)c(=O)[nH]c1=O,-3.38%,–
O=C(O)c1ccccc1NC(=O)C1C2CCC(O2)C1C(=O)O (stereo not given),0.502%,–
